Measurements taken from ChEMBL document CHEMBL4513216, “Probing the Open Global Health Chemical Diversity Library for Multistage-Active Starting Points for Next-Generation Antimalarials” (ACS Infect Dis, 2020).
Hit rate of the full screen: of about 69,000 compounds, about 8,600 (12%) showed an effect of 50% or more. Only a selection was taken, and strong results are over-represented in it overall.

tested on: Plasmodium berghei; assay: Screen against P. berghei liver stage (PbLuc), transformed with Luciferase, at 10uM; type: functional, HepG2; settings: tested at 10 uM

**Q.** Which INHIBITION does the source give for `COC(=O)c1cc(C(=O)N2CCC(C)CC2)n(-c2ccccc2)n1` here?
**A.** Its INHIBITION is 22.265%.

**Q.** How did the INHIBITION turn out when `NC1CCCCN(Cc2cc(C3CCCCC3)no2)C1` (stereo unspecified) was run?
**A.** Its INHIBITION is 57.8%.

**Q.** With `CCn1cc2c(n1)C(COC)CN(Cc1ccoc1)C2` (stereo unspecified) as the molecule, how does the INHIBITION read?
**A.** Its INHIBITION is 58.7%.

**Q.** With `COCCN1C(=O)[C@@H]2CC[C@H]1CN(c1nccc(C3CCCC3)n1)C2` as the molecule, how does the INHIBITION read?
**A.** Its INHIBITION is -47.9%.

**Q.** How did the INHIBITION turn out when `c1cnc(N2CCOCC3(CNCCO3)C2)nc1` (stereo unspecified) was run?
**A.** The INHIBITION was 22.2%.

**Q.** With `O=C(c1cncs1)N1CCCC1c1ccn[nH]1` (stereo unspecified) as the molecule, how does the INHIBITION read?
**A.** Its INHIBITION is -28.6%.

**Q.** `CCc1cccc(N2CCC(NC(=O)c3ccncc3)CC2)c1` was tested. Which INHIBITION did it give?
**A.** The INHIBITION was 23.5%.

**Q.** For `O=C(NCCn1ccnc1)c1ccn(-c2ccccc2F)n1`, which INHIBITION is on record?
**A.** The INHIBITION was 7.27%.

**Q.** For `CC1COC2(CCN(C(=O)Cc3ccncc3)CC2)C1` (stereo unspecified), which INHIBITION is on record?
**A.** Its INHIBITION is 62.9%.

**Q.** How did the INHIBITION turn out when `COc1ccccc1-c1ncc(CN2CCC3(CCN(C)C3)CC2)cn1` was run?
**A.** Its INHIBITION is 18.4%.

**Q.** For `Cc1cccc(C(=O)N2CCCN(CCCSCC#N)CC2)c1`, which INHIBITION is on record?
**A.** The INHIBITION was 59.2%.

**Q.** Which INHIBITION does the source give for `O=C(NCCc1ccc(Cl)s1)NCc1nnc2n1CCC2` here?
**A.** The INHIBITION was 53.8%.

**Q.** With `COc1cc(CNCc2c(C)nn(C)c2N(C)C)ccc1OCCO` as the molecule, how does the INHIBITION read?
**A.** The INHIBITION was 21.6%.

**Q.** With `O=C(O)[C@]12CCCN(Cc3ccncc3)C[C@H]1CN(c1ncccn1)C2` as the molecule, how does the INHIBITION read?
**A.** Its INHIBITION is -20.1%.

**Q.** With `CCC(NC(=O)NCc1cccc(N(C)C)n1)c1ccccc1OC` (stereo unspecified) as the molecule, how does the INHIBITION read?
**A.** The INHIBITION was 6.83%.

**Q.** Which INHIBITION does the source give for `O=C(NCc1cc[nH]n1)NCC(O)c1ccccc1F` (stereo unspecified) here?
**A.** The INHIBITION was 7.12%.

**Q.** Which INHIBITION does the source give for `COCC(=O)N1CCN(C(C)c2ncc(-c3ccccc3)o2)CC1` (stereo unspecified) here?
**A.** The INHIBITION was 40.2%.

**Q.** With `Cc1cc(N(C)C)nc(N2CCN(C(C)c3nc(C)no3)CC2)n1` (stereo unspecified) as the molecule, how does the INHIBITION read?
**A.** Its INHIBITION is -71.2%.

**Q.** How did the INHIBITION turn out when `O=S(=O)(N1CCOCC1)N1CCCC(c2ccccn2)C1` (stereo unspecified) was run?
**A.** Its INHIBITION is 15.99%.

**Q.** Which INHIBITION does the source give for `COc1ccc(CNC(=O)NCCCNS(C)(=O)=O)cc1OC` here?
**A.** Its INHIBITION is 33.8%.

**Q.** `CNc1nc2c(c(C(=O)N3CCCC3)n1)CN(Cc1ccco1)CC2` was tested. Which INHIBITION did it give?
**A.** The INHIBITION was 17.2%.

**Q.** For `Cc1cn(-c2ccccc2)nc1NS(=O)(=O)c1ccc(C(=O)O)cc1`, which INHIBITION is on record?
**A.** Its INHIBITION is 20.9%.

**Q.** How did the INHIBITION turn out when `CN1CCCN(C(=O)c2ccn3ccnc3c2)CC1` was run?
**A.** Its INHIBITION is -60.7%.

**Q.** Which INHIBITION does the source give for `CCSC1(CNc2ncc(Br)cn2)CCOCC1` here?
**A.** The INHIBITION was 66.4%.

**Q.** `N#Cc1ccc(F)c(CNc2ccc(F)cc2OCCO)c1` was tested. Which INHIBITION did it give?
**A.** The INHIBITION was 10.9%.

**Q.** For `OC(COc1ccccc1Br)COC1CCOCC1` (stereo unspecified), which INHIBITION is on record?
**A.** The INHIBITION was -42.8%.

**Q.** Which INHIBITION does the source give for `COc1cc(C)nc(N2CCN(C(=O)c3cc(C)no3)CC2)n1` here?
**A.** Its INHIBITION is 19.2%.

**Q.** Which INHIBITION does the source give for `CCCNC(c1cccnc1)c1ccc(F)c(C)c1` (stereo unspecified) here?
**A.** Its INHIBITION is -24.7%.

**Q.** Which INHIBITION does the source give for `CCNC(=O)C1(Cc2cc(-c3ccccc3)no2)CCCN(C)C1` (stereo unspecified) here?
**A.** Its INHIBITION is 10.9%.

**Q.** How did the INHIBITION turn out when `OCC1(O)CCN(c2ccnc3c(C(F)(F)F)cccc23)CC1` was run?
**A.** The INHIBITION was 17.5%.

**Q.** For `CS(=O)(=O)N1CCC2(CC1)CC(NCC1CC1)c1ccccc12` (stereo unspecified), which INHIBITION is on record?
**A.** Its INHIBITION is 59.3%.
